# Bioassay records: PubChem, National Center for Advancing Translational Sciences (NCATS)
# Sampled rows, rich in hits. Any-hit rate of the full collection: about 2.4%.
# WRN helicase inh: inhibitors of human WRN helicase | Q14191 | AID 651768 | 360,000 tested, 0.46% active | Potency, µM (series often up to 114 µM), without a hit: top-dose activity change, negative = inhibition, hits mostly inhibitors | WRN helicase unwinding, fluorescent forked duplex, kinetic; note: potency is the fitted concentration of half-maximal effect; % is set by controls: 0 for no effect and ±100 for the full control effect; nearly all actives have a fitted effect of over 55% in size
#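 Screening of the MLSMR collection measured strand separation of a quenched forked DNA duplex (100 nM) by 20 nM WRN with 2 mM ATP, all final. Compounds were preincubated with enzyme 15 min at room temperature.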
# Pol beta inh-1: inhibitors of human DNA polymerase beta; Pol beta primer extension/strand displacement, fluorescence kinetic; Potency, µM (series often up to 114 µM), without a hit: top-dose activity change, negative = inhibition, hits mostly inhibitors; AID 485314; 340,000 tested, 1.3% active; P06746; note: potency is the fitted concentration of half-maximal effect; % is set by controls: 0 for no effect and ±100 for the full control effect
#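 Values derive from four-parameter Hill fits of normalized kinetic data: reads at 0 and 10 min following addition of 50 nM substrate to 10 nM Pol beta preincubated 15 min with compound.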
# POLI inh: DNA polymerase iota (human) inhibition. Q9UNA4. Pol iota fluorescent replication assay, 10 min. Potency, µM (doses to about 115 µM), inactives show at the highest dose activity, negative = inhibition, usual class: inhibitors. 390,000 tested, 1% active; note: potency is the fitted concentration of half-maximal effect
# Target sequence (Q9UNA4 whole entry, looked up): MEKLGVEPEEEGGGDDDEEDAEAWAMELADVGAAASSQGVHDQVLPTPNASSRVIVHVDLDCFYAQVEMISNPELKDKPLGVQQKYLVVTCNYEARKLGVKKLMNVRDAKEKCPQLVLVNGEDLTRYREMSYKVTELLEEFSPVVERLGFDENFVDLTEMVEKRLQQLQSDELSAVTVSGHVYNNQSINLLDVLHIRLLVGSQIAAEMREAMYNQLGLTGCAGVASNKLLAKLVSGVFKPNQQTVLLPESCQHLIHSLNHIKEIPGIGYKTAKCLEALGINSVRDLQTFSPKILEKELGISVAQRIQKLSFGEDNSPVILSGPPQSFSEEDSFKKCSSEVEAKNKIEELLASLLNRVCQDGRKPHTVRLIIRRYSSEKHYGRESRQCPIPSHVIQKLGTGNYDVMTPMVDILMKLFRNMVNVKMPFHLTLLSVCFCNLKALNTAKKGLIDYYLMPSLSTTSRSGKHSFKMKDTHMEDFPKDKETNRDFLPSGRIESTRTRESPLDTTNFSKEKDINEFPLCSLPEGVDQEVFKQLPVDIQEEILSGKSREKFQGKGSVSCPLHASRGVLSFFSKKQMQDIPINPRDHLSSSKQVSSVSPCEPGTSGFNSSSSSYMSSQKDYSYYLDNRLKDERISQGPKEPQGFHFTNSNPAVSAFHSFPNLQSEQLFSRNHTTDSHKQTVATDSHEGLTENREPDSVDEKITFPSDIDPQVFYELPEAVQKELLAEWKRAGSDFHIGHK
#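 Fluorescent replication assay read twice, at 0 min and 10 min after adding 50 nM (final) substrate. Enzyme (10 nM) and compounds were first incubated 15 min at room temperature; enzyme-free buffer wells were negative controls.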
# FEN1 inhibitor: blocks human flap endonuclease 1; P39748; Recombinant FEN1 flap cleavage, fluorescence, 15 min; Potency, µM (series often up to 114 µM), for the others: top-dose activity change, negative = inhibition, usual class: inhibitors; 390,000 tested, 0.35% active; AID 588795; note: potency is the fitted concentration of half-maximal effect; % is set by controls: 0 for no effect and ±100 for the full control effect; nearly all actives have a fitted effect of over 65% in size
#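 Nuclease activity of 10 nM FEN1 was measured after 15 min of room-temperature exposure to titrated compounds, by adding 50 nM flap substrate and reading plates at 0 and 15 min.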
# Pol eta inh-1: inhibitors of human DNA polymerase eta | 390,000 tested, 1.2% active | AID 588591 | Potency, µM (titrated, usually from 114 µM), for the others: at the top dose activity change, negative = inhibition, most hits filed as inhibitors | recombinant Pol eta, fluorescent DNA replication assay; note: potency is the fitted concentration of half-maximal effect; % is set by controls: 0 for no effect and ±100 for the full control effect
#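 Pol eta (10 nM) was preincubated with compounds for 15 min at room temperature, after which fluorescent replication substrate (50 nM final) was added to start the reaction. Fluorescence was read kinetically at 0 and 10 min.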
# Pol kappa inh-1: inhibitors of human DNA polymerase kappa. Q9UBT6. purified Pol kappa, fluorescent DNA synthesis assay, 10 min. Potency, µM (doses to about 107 µM), without a hit: at the highest dose activity, negative = inhibition, most hits filed as inhibitors. 400,000 tested, 0.53% active. AID 588579; note: potency is the fitted concentration of half-maximal effect; % is set by controls: 0 for no effect and ±100 for the full control effect
#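 First, compounds were pin-transferred onto 10 nM Pol kappa. After 15 min at room temperature, substrate was added to 50 nM final. Fluorescence was then measured kinetically at 0 and 10 min.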
# Pol beta inh-2: Validate hits inhibiting human DNA polymerase beta; Potency, µM, usual class: inhibitors; shares compounds with Pol beta inh-1; Pol beta primer extension/strand displacement, fluorescence kinetic; 250 tested, 87% active; calls by dose curve; note: potency is the fitted concentration of half-maximal effect
# Klenow inh: counter-screen for DNA polymerase beta inhibitors: Klenow fragment inhibition | activity change, negative = inhibition, % at 57.1 µM | AID 540300 | 250 tested, under 10 active | shares compounds with Pol beta inh-1 | Klenow exo- polymerase counter-screen, fluorescent DNA substrate
# HIV RT inh: counter-screen for DNA polymerase beta inhibitors: HIV-1 RT inhibition | shares compounds with Pol beta inh-1 | HIV-1 RT polymerase activity, counter-screen | activity % (negative = inhibition, positive = activation), % at 57.1 µM | 250 tested, under 10 active | AID 540301
# POLB valid: DNA polymerase beta inhibition, radiolabeled validation; shares compounds with Pol beta inh-1; radiolabeled primer extension gel assay, phosphorimager; inhibition, % at 10 µM; 110 tested, 91% active;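 active = inhibition at 10 µM of 30% or more; inconclusive = no clear call, values can overlap the other calls; inactive = inhibition at 10 µM under 30%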
# BAZ2B inh: inhibits human BAZ2B bromodomain, hit validation. shares compounds with Pol kappa inh-1. AlphaScreen BAZ2B / biotin-H3K14Ac peptide displacement. Potency, µM, most hits filed as inhibitors. 25 tested, 100% active. AID 588809; calls by dose curve
# BAZ2B bead ctr: AlphaScreen signal interference, BAZ2B hit counter-screen; shares compounds with Pol kappa inh-1; 25 tested, under 10 active; AlphaScreen biotin-His6 peptide bead counterscreen, signal decrease; Potency, µM (titrated, usually from 57.1 µM), for inactives: top-dose activity change, negative = inhibition, actives largely listed as inhibitors;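 active = clear concentration-dependent signal drop in the bead assay lacking the target, so a primary-screen artifact; inconclusive = weak, partial or single-dose response; inactive = no response, so a real primary hit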
# Pol iota confirm: Confirm cherry-picked inhibitors of human polymerase iota; shares compounds with Pol kappa inh-1; Pol iota primer extension, TAMRA/BHQ fluorescence; Potency, µM, actives largely listed as inhibitors; 1,500 tested, 77% active; AID 720496; note: potency is the fitted concentration of half-maximal effect
# Pol kappa inh-2: Pol kappa (human) inhibition, cherry-pick confirmation; shares compounds with Pol eta inh-1; purified Pol-kappa, fluorescent strand-displacement substrate; Potency, µM, actives largely listed as inhibitors; 920 tested, 76% active; AID 720501; note: potency is the fitted concentration of half-maximal effect
# Pol eta inh-2: confirmation of human DNA polymerase eta inhibitors; 2,600 tested, 64% active; AID 720502; shares compounds with Pol eta inh-1; Pol eta primer extension, TAMRA/BHQ fluorescence, 10 min; Potency, µM, usual class: inhibitors; note: potency is the fitted concentration of half-maximal effect
# The depositor's hits bear a star; ? = inconclusive; nt = no result shown; [ ] = remark or other dose. Unless noted, calls come from the whole dose curve; as a rule, active = well fitted curve in the direction sought with a large enough effect; inconclusive = small, poorly fitted or top-dose-only effect, or another doubt; inactive = no such curve, though single readings can be large; an effect the other way counts as inactive or inconclusive.
SMILES,WRN helicase inh,Pol beta inh-1,POLI inh,FEN1 inhibitor,Pol eta inh-1,Pol kappa inh-1,others
CC[n+]1c(/C=C/N(C)c2ccccc2)sc2ccc(Cl)cc21,50µM*,50µM*,?,?,-7%,-11%,
Cc1cc(/C=C2\C(=O)NC(=O)N(c3ccc(Cl)cc3)C2=O)c(C)n1-c1sc2c(c1C#N)CCCC2,?,?,10µM*,?,20µM*,79µM*,Pol iota confirm=75*;Pol kappa inh-2=75*;Pol eta inh-2=30*
Cc1ccc(/C=C2\C(=O)NC(=S)N(c3ccc(F)cc3)C2=O)o1,?,16µM*,?,?,13µM*,25µM*,Pol kappa inh-2=17*;Pol eta inh-2=30*
O=C(O)[C@@H]1C[C@H]2C[C@@H](CP(=O)(O)O)CC[C@H]2CN1,nt,nt,?,-2%,nt,5%,
Cc1ccc(N/N=C/C=C/c2ccco2)cc1,-18%,nt,149%,-18%,-15%,-15%,
CNc1ccc2oc(C[C@H]3O[C@]4(CC[C@H]3C)O[C@H]([C@H](C)C(=O)c3ccc[nH]3)[C@H](C)C[C@H]4C)nc2c1C(=O)O,nt,nt,nt,nt,nt,-14%[19.4 µM],
Cc1nc(N2CCCCC2)c2ccsc2n1,8%,-7%,-9%,-4%,-3%,-4%,BAZ2B inh=10*;BAZ2B bead ctr=?
Cc1ccc(/C=C2\C(=O)NC(=S)N(c3cccc(F)c3)C2=O)o1,50µM*,-3%,?,?,7.1µM*,32µM*,Pol iota confirm=34*;Pol eta inh-2=17*
COc1cccc(N2C(=O)/C(=C/c3ccc(C)o3)C(=O)NC2=S)c1,?,45µM*,?,?,13µM*,-10%,Pol kappa inh-2=30*;Pol eta inh-2=60*
O=C(COC(=O)c1c2c(nc3ccccc13)/C(=C/c1ccco1)CC2)NC1CCCC1,32µM*,3.2µM*,13µM*,-17%,3.5µM*,32µM*,Pol beta inh-2=25*;Klenow inh=-28;HIV RT inh=-5;POLB valid=99*;BAZ2B inh=7.1*;BAZ2B bead ctr=?;Pol iota confirm=13*;Pol kappa inh-2=12*;Pol eta inh-2=17*
COc1cc(/C=C2\C(=O)NC(=O)N(c3ccccc3)C2=O)c([N+](=O)[O-])cc1OC,?,13%,136%,0%,-23%,-7%,
COc1ccc(-n2c(O)c(/C=C/C=Nc3ccccc3)c(=O)[nH]c2=O)cc1,?,21%,?,-28%,20µM*,-11%,Pol iota confirm=60*;Pol kappa inh-2=38*;Pol eta inh-2=76*
CCOC(=O)C1CCN(/C=C2/C(=O)NC(=O)N(c3ccc(OCC)cc3)C2=O)CC1,1%,2%,33%,9%,-11%,-5%[60.1 µM],
CN1[C@H]2CC(=O)C[C@@H]1[C@@H](O)C2,nt,nt,nt,nt,nt,-10%[12 µM],
CC(=O)C(O)C(c1ccccc1)c1c(O)c2ccccc2oc1=O (centres undefined),nt,nt,nt,nt,nt,15%[60.1 µM],
CN(C)c1ccc(/C=C2/C(=O)NC(=O)N(Cc3ccco3)C2=O)cc1,50µM*,?,16µM*,-29%,6.3µM*,35µM*,Pol iota confirm=67*;Pol kappa inh-2=30*;Pol eta inh-2=38*
Cc1nc(NC(=O)c2ccccc2)sc1-c1csc(Nc2ccc(C(=O)O)cc2)n1,-9%[11.6 µM],16%,?,35µM*,18µM*,-26%,BAZ2B inh=28*;BAZ2B bead ctr=-17%;Pol iota confirm=42*;Pol kappa inh-2=38*;Pol eta inh-2=43*
CC1(C)c2[nH]c3ccccc3c2C[C@H]2C(=O)N(Cc3ccccc3F)C(=O)N21,nt,nt,?,-8%,-18%,-20%,
O=C1NC(=O)N(c2ccc(Cl)cc2)C(=O)/C1=C\c1ccc(Sc2nc3ccccc3[nH]2)o1,25µM*,22µM*,?,79µM*,18µM*,20µM*,Pol iota confirm=38*;Pol kappa inh-2=15*;Pol eta inh-2=27*
C=CCN1CC[C@]23c4c5ccc(O)c4O[C@@H]2/C(=N/N=C2\CC[C@@]4(O)C6Cc7ccc(O)c8c7[C@@]4(CCN6CC=C)[C@@H]2O8)CC[C@@]3(O)C1C5,nt,-6%[57.1 µM],-4%[58.9 µM],nt,-1%[57.1 µM],1%[60.1 µM],
COc1ccc(CN2C(=O)NC(=O)/C(=C\c3cccc(OC)c3OC)C2=O)cc1,?,5%,26%,-16%,14%,-6%,
CN(C)C(CSC(N)=O)CSC(N)=O,nt,nt,nt,nt,nt,-10%[12 µM],
CC(=O)OCC1=C(C(=O)O)N2C(=O)[C@@H](NC(=O)CCC[C@@H](N)C(=O)O)[C@H]2SC1,nt,nt,nt,-4%[57.1 µM],nt,6%[60.1 µM],
CCC1OC2(C)C(O)C(/C=C/C=C/C=C/c3oc(=O)cc(OC)c3C)OC1(C)C2OC(C)=O (centres undefined),nt,nt,nt,nt,nt,15%[60.1 µM],
Cc1cc(/C=C2\C(=O)NC(=O)N(Cc3ccccc3Cl)C2=O)c(C)n1-c1ccc(C(=O)O)cc1,56µM*,16µM*,8.9µM*,-25%,10µM*,50µM*,Pol iota confirm=21*;Pol eta inh-2=24*
